Test [1] has as its target human Tyrosine Protein Kinase Receptor Tie-2 (Tie2), TEK (gene 7010) (UniProt Q02763). Description: NVS_ENZ_hTie2: NovaScreen (NVS) Enzymatic Assay for human Tyrosine Protein Kinase Receptor Tie-2 (Tie2) (AID 2283225). The method, boiled down: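 Recombinant human Tie2 kinase activity was read cell-free by fluorescence with electrophoretic mobility shift, 1 hour after dosing. The screen used 25 uM in duplicate, then concentration-response up to 50 uM. Signal loss was scored against DMSO.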

Test [2] concerns the target human Sirtuin 3 (SIRT3), SIRT3 (gene 23410) (UniProt Q9NTG7). Description: NVS_ENZ_hSIRT3: NovaScreen (NVS) Enzymatic Assay for human Sirtuin 3 (SIRT3) (AID 2283222). The method, boiled down: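 Cell-free enzyme assay with recombinant protein and fluorescent substrate, product separated by electrophoretic mobility shift; read 1 hour after dosing. Screened in duplicate at 25 uM, then singleton concentration-response up to 50 uM; loss of signal versus DMSO.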

Test [3] concerns the target human Protein Tyrosine Phosphatase Receptor Type M (PTPRM), PTPRM (gene 5797) (UniProt P28827). Description: NVS_ENZ_hPTPRM: NovaScreen (NVS) Enzymatic Assay for human Protein Tyrosine Phosphatase Receptor Type M (PTPRM) (AID 2283215). The method, boiled down: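 Cell-free recombinant PTPRM with fluorogenic substrate; product separated from substrate by electrophoretic mobility shift and read by fluorescence, 1.33 h after dosing. Primary screen single concentration (25 uM) in duplicate; actives retested in concentration series; loss of signal versus DMSO.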

Test [4] has as its target human Sirtuin 1 (SIRT1), SIRT1 (gene 23411) (UniProt Q96EB6). Description: NVS_ENZ_hSIRT1: NovaScreen (NVS) Enzymatic Assay for human Sirtuin 1 (SIRT1) (AID 2283219). The essentials:
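Cell-free recombinant SIRT1 with a fluorescent substrate; substrate and product separated by electrophoretic mobility shift and read by fluorescence intensity, 1 h after dosing. Primary screen at 25 uM in duplicate; hits re-run in concentration-response up to 50 uM, relative to DMSO.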

The target of test [5] is human Protein Tyrosine Phosphatase Non-receptor Type 6 (PTPN6), PTPN6 (gene 5777) (UniProt P29350). Put plainly: NVS_ENZ_hPTPN6: NovaScreen (NVS) Enzymatic Assay for human Protein Tyrosine Phosphatase Non-receptor Type 6 (PTPN6) (AID 2283210). The method, boiled down:
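Cell-free assay with recombinant PTPN6 expressed in SF9 cells, fluorescent substrate, product separated from substrate by electrophoretic mobility shift; read 1.33 hours after dosing. Primary screen in duplicate at 25 uM, actives retested in concentration series; DMSO baseline.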

The target in test [6] is human SRC Proto-Oncogene, Non-receptor Tyrosine Kinase (SRC), SRC (gene 6714) (UniProt P12931). Description: NVS_ENZ_hSRC: NovaScreen (NVS) Enzymatic Assay for human SRC Proto-Oncogene, Non-receptor Tyrosine Kinase (SRC) (AID 2283223). The essentials: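 Cell-free kinase activity assay with fluorescent substrate, product separated by electrophoretic mobility shift, read 1 h after dosing. Duplicate single point at 25 uM, then concentration-response up to 50 uM; loss of signal versus DMSO.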

The target in test [7] is human Protein Tyrosine Phosphatase Non-receptor Type 4 (PTPN4), PTPN4 (gene 5775) (UniProt P29074). Description: NVS_ENZ_hPTPN4: NovaScreen (NVS) Enzymatic Assay for human Protein Tyrosine Phosphatase Non-receptor Type 4 (PTPN4) (AID 2283208). The method, boiled down: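 Cell-free assay of PTPN4 expressed in Sf9 cells, using a fluorescent substrate with product separated by mobility shift; read 1.33 h after dosing. Single-point screen at 25 uM, then concentration-response up to 50 uM. Loss of signal relative to DMSO.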

The target of test [8] is human Protein Tyrosine Phosphatase Non-receptor Type 9 (PTPN9), PTPN9 (gene 5780) (UniProt P43378). Description: NVS_ENZ_hPTPN9: NovaScreen (NVS) Enzymatic Assay for human Protein Tyrosine Phosphatase Non-receptor Type 9 (PTPN9) (AID 2283209). The method, boiled down: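 Sf9-expressed enzyme in a cell-free assay, fluorescence read 1.33 h after dosing with mobility-shift separation of substrate and product. Tested at 25 uM in duplicate, then up to 50 uM; signal loss versus DMSO.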

Test [9] concerns the target rabbit Imidazoline 2 Central (I2C), CKB (gene 100009085) (UniProt P00567). Put plainly: NVS_ENZ_rabI2C: NovaScreen (NVS) Enzymatic Assay for rabbit Imidazoline 2 Central (I2C) (AID 2283228). The method, boiled down:
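Rabbit brain membranes, cell-free; readout by filter-based scintillation counting 1.5 hours after dosing, loss of signal vs DMSO. Initial duplicate test at 25 uM, then concentration-response with 50 uM top concentration.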

The target in test [10] is human Sirtuin 2 (SIRT2), SIRT2 (gene 22933) (UniProt Q8IXJ6). Description: NVS_ENZ_hSIRT2: NovaScreen (NVS) Enzymatic Assay for human Sirtuin 2 (SIRT2) (AID 2283217). The essentials:
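Cell-free recombinant human SIRT2, fluorescent substrate with product separated by electrophoretic mobility shift, 1 hr. Screened in duplicate at 25 uM; hits rerun singly in concentration-response up to 50 uM, relative to DMSO.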

The target in test [11] is human Vascular Endothelial Growth Factor Receptor 2 (VEGFR2), KDR (gene 3791) (UniProt P35968). Description: NVS_ENZ_hVEGFR2: NovaScreen (NVS) Enzymatic Assay for human Vascular Endothelial Growth Factor Receptor 2 (VEGFR2) (AID 2283230). The essentials: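 Cell-free recombinant VEGFR2 kinase, fluorescent substrate with electrophoretic mobility-shift separation; read 1 h after dosing. Screened at 25 uM in duplicate, hits to concentration-response up to 50 uM; loss-of-signal versus DMSO.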
human Vascular Endothelial Growth Factor Receptor 2 (VEGFR2), KDR (gene 3791), sequence (P35968 whole entry, looked up): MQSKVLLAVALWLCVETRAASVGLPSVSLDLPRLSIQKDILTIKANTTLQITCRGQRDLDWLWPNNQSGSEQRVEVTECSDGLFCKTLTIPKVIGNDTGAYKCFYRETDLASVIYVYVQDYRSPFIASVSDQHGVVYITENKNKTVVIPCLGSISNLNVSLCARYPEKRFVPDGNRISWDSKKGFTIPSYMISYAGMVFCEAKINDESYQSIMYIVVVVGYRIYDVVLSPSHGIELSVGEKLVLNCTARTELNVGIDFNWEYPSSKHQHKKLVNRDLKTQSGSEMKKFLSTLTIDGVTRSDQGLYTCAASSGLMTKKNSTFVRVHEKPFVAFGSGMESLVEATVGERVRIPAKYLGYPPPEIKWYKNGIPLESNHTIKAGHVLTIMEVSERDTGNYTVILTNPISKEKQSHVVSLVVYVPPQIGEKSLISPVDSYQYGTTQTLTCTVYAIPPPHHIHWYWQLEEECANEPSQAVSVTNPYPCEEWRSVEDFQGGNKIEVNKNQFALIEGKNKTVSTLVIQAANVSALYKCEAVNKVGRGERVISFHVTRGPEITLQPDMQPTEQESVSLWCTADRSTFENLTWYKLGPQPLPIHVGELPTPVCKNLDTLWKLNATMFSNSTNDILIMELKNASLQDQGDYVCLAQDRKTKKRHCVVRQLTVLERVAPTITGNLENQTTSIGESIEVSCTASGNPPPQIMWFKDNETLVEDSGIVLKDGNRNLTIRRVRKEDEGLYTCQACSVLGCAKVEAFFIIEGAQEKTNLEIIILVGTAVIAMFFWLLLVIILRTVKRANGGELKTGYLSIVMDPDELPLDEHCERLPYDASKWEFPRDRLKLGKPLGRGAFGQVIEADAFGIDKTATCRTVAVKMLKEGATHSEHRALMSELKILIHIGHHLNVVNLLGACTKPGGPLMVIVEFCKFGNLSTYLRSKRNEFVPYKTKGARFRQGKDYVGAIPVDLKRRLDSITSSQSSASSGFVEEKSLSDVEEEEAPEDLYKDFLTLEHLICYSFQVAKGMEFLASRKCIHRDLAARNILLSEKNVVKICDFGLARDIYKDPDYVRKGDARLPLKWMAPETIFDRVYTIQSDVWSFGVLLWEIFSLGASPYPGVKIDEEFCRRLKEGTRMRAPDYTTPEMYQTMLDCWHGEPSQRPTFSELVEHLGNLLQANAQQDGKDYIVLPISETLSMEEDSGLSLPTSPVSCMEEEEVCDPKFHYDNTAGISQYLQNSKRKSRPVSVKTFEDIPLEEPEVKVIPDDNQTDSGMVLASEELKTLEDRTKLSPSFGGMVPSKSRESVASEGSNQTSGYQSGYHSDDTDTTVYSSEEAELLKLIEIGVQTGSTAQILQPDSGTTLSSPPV

Test [12] deals with sheep Cyclooxygenase-2 (Cox2), PTGS2 (gene 443460) (UniProt P79208). Put plainly: NVS_ENZ_oCOX2: NovaScreen (NVS) Enzymatic Assay for sheep Cyclooxygenase-2 (Cox2) (AID 2283231). The method, boiled down:
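Enzyme extracted from ovine placenta tested cell-free; activity read colorimetrically by absorbance 0.66 hour after dosing. Primary screen in duplicate at 25 uM; hits rerun as concentration series to 50 uM, loss of signal versus DMSO baseline.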

Test [13] concerns the target human Raf-1 Proto-Oncogene, serine/threonine Kinase (RAF1), RAF1 (gene 5894) (UniProt P04049). Put plainly: NVS_ENZ_hRAF1: NovaScreen (NVS) Enzymatic Assay for human Raf-1 Proto-Oncogene, serine/threonine Kinase (RAF1) (AID 2283216). The essentials:
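Cell-free recombinant kinase with specific fluorescent substrate, product separated by electrophoretic mobility shift; read 1 h after dosing. Primary screen at 25 uM in duplicate; hits then run in concentration-response up to 50 uM, fitted as loss of signal versus DMSO.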

Test [14] addresses human Vascular Endothelial Growth Factor Receptor 3 (VEGFR3), FLT4 (gene 2324) (UniProt P35916). Description: NVS_ENZ_hVEGFR3: NovaScreen (NVS) Enzymatic Assay for human Vascular Endothelial Growth Factor Receptor 3 (VEGFR3) (AID 2283229). The method, boiled down:
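Cell-free recombinant VEGFR3 kinase reaction with fluorescent substrate, read 1 h after dosing by electrophoretic mobility shift separation of substrate and product. Single-concentration duplicate screen at 25 uM, then concentration-response up to 50 uM; loss of activity versus DMSO.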

The target in test [15] is human Protein Tyrosine Phosphatase Receptor Type B (PTPRB), PTPRB (gene 5787) (UniProt P23467). Description: NVS_ENZ_hPTPRB: NovaScreen (NVS) Enzymatic Assay for human Protein Tyrosine Phosphatase Receptor Type B (PTPRB) (AID 2283211). The method, boiled down: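 Recombinant human PTPRB with a fluorescent substrate, product separated by electrophoretic mobility shift; read 1 h after dosing. Primary screen in duplicate at 25 uM; actives then retested in concentration series; loss of signal versus DMSO.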
human Protein Tyrosine Phosphatase Receptor Type B (PTPRB), PTPRB (gene 5787), sequence (P23467 whole entry, looked up): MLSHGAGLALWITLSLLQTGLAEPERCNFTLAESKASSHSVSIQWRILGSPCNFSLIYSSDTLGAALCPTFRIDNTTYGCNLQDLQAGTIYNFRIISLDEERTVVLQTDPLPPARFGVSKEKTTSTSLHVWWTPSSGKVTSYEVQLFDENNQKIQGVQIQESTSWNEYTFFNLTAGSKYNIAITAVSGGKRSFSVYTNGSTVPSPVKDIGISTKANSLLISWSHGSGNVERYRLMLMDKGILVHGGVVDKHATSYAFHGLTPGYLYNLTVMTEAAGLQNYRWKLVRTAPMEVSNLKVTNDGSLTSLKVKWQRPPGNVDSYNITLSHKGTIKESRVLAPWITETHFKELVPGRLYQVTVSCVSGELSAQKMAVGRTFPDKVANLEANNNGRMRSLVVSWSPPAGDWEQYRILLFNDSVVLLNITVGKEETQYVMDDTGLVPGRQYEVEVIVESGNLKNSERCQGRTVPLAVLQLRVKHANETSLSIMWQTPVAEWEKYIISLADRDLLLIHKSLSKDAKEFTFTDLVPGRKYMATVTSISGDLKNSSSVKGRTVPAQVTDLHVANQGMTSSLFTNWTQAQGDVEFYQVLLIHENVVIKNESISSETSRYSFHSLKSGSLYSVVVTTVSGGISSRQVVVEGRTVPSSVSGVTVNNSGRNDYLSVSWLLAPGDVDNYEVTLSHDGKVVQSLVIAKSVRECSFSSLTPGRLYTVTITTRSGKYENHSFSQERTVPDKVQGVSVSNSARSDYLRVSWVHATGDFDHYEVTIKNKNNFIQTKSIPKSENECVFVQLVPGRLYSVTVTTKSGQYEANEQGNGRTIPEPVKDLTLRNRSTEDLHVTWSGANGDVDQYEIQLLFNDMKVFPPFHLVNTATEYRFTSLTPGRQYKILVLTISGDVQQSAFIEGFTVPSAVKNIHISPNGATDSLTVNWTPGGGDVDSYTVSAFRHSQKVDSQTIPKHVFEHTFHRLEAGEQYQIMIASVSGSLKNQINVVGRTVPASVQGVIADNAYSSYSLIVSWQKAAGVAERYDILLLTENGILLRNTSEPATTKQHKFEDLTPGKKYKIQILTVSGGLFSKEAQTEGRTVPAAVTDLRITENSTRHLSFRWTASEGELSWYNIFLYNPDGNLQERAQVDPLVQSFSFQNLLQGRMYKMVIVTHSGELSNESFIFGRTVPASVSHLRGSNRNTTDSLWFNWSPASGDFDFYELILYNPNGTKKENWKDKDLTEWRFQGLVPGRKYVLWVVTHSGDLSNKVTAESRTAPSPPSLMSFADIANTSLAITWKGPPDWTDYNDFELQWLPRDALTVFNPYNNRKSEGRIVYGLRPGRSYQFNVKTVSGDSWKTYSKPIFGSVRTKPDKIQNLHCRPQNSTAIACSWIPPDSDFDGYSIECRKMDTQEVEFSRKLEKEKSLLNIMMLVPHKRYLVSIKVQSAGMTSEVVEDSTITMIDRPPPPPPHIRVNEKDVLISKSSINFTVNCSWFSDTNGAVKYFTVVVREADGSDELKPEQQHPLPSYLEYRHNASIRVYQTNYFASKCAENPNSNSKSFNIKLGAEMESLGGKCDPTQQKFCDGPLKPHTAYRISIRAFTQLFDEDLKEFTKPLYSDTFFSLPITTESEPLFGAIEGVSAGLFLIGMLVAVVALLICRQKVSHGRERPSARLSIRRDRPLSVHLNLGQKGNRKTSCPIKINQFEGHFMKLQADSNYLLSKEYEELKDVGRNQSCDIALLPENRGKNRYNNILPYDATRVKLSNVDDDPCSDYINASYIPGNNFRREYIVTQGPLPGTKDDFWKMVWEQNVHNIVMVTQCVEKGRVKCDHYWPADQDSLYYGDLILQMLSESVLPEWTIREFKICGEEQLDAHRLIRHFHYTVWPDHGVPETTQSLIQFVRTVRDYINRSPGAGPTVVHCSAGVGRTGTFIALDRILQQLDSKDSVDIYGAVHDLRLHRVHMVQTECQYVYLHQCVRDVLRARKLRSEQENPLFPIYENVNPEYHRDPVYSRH

The target of test [16] is human Protein Tyrosine Phosphatase Receptor Type C (PTPRC), PTPRC (gene 5788) (UniProt P08575). Description: NVS_ENZ_hPTPRC: NovaScreen (NVS) Enzymatic Assay for human Protein Tyrosine Phosphatase Receptor Type C (PTPRC) (AID 2283212). The essentials: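 Yeast-extracted human PTPRC used in a cell-free colorimetric enzyme activity read-out, 1 h after dosing. Primary screen in duplicate at 25 uM; actives rerun in concentration-response up to 50 uM, DMSO as baseline.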

For test [17], the target named is human Rho Associated Coiled-coil Containing Protein Kinase 1 (ROCK1), ROCK1 (gene 6093) (UniProt Q13464). Put plainly: NVS_ENZ_hROCK1: NovaScreen (NVS) Enzymatic Assay for human Rho Associated Coiled-coil Containing Protein Kinase 1 (ROCK1) (AID 2283214). The method, boiled down:
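Cell-free recombinant human ROCK1 activity assay; fluorescent substrate and product separated by electrophoretic mobility shift, read 1 h after dosing. Screened in duplicate at 25 uM; loss of signal versus DMSO baseline scored as inhibition.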

Test [18] has as its target human Tropomyosin Receptor Kinase A (TRKA), NTRK1 (gene 4914) (UniProt P04629). Put plainly: NVS_ENZ_hTrkA: NovaScreen (NVS) Enzymatic Assay for human Tropomyosin Receptor Kinase A (TRKA) (AID 2283224). The method, boiled down: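 Recombinant human TrkA activity read after 1 h by fluorescence with electrophoretic mobility shift separating substrate and product. Primary screen in duplicate at 25 uM; actives were rerun in concentration-response up to 50 uM. Loss of signal versus DMSO.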

In test [19] the target is human Vascular Endothelial Growth Factor Receptor 1 (VEGFR1), FLT1 (gene 2321) (UniProt P17948). Description: NVS_ENZ_hVEGFR1: NovaScreen (NVS) Enzymatic Assay for human Vascular Endothelial Growth Factor Receptor 1 (VEGFR1) (AID 2283226). The essentials:
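Cell-free assay of recombinant human VEGFR1 kinase with substrate, measured 1 h after dosing; fluorescence with electrophoretic mobility-shift separation of substrate and product, referenced to DMSO; primary screen at 25 uM in duplicate, actives then run in concentration series.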

This note sets out measurements from PubChem BioAssay (EPA / NIEHS).

SMILES strings stand for the structures. Several values for one entry are separate records, joined by “and”; a condition that tells them apart may be missing. Equal values may be shown once. Inconclusive results are not listed. Where a structure was tested more than once in an assay, its records may differ in their call. Activity calls are given as the source filed them. How the source made its calls: active means hit-call score of the fitted dose curve at least 0.9, where 1 is the maximum; inconclusive means response in the unintended direction; inactive means score below 0.9.

human Protein Tyrosine Phosphatase Receptor Type M (PTPRM), PTPRM (gene 5797), sequence (P28827 whole entry, looked up): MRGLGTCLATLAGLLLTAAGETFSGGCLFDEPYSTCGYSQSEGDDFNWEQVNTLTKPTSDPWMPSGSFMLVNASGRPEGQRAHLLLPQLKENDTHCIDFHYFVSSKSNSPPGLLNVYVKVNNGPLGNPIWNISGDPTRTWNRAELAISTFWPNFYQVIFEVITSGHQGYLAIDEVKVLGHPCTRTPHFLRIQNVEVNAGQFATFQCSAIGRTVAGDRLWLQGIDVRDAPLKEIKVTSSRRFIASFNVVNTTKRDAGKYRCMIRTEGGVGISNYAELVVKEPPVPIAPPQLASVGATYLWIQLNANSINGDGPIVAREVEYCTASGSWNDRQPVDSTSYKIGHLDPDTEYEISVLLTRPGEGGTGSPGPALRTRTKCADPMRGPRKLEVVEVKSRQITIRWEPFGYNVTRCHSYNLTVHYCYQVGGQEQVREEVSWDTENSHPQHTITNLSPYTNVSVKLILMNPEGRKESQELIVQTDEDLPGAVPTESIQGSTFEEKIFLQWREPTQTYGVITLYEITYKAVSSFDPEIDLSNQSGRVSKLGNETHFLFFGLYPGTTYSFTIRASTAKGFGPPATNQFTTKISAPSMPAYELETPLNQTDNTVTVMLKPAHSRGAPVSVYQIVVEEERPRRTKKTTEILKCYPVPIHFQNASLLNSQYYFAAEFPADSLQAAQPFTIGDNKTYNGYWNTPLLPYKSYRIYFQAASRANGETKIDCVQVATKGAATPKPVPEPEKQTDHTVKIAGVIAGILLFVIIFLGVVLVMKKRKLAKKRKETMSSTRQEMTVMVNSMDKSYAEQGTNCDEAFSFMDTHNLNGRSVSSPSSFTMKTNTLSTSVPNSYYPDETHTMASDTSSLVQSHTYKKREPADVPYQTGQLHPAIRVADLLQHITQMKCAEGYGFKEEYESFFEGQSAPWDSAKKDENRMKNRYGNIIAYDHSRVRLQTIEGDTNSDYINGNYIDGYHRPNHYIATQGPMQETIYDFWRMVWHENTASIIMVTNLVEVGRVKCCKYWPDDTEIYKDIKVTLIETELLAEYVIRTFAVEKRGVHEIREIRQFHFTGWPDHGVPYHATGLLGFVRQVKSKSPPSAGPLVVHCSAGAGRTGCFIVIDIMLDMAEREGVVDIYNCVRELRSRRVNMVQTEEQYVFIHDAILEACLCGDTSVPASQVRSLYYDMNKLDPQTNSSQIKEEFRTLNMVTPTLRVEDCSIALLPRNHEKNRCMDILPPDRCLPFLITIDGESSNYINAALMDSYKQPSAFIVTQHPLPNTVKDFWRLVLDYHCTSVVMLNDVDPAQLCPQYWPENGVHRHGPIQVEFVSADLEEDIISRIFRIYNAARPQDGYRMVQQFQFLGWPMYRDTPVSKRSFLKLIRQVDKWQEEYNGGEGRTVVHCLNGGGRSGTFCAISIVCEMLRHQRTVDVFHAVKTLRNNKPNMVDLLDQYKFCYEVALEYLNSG

For `C=C(C)[C@H]1Cc2c(ccc3c2O[C@@H]2COc4cc(OC)c(OC)cc4[C@@H]2C3=O)O1`, the result in test [1] was inactive.

For the compound `C[Si](Cn1cncn1)(c1ccc(F)cc1)c1ccc(F)cc1`, the result in test [2] was inactive.

In the case of `COP(=O)(OC)OC(Br)C(Cl)(Cl)Br` (configuration not stated), the result in [3] was inactive. For the same compound, the AC50 in test [4] was 15.8 µM (active).

As to `CCCCOC(=O)c1ccccc1C(=O)O`, the result in test [5] and in test [1] was inactive.

As to `CC(C1CC1)C(O)(Cn1cncn1)c1ccc(Cl)cc1` (configuration not stated), the compound was classed as inactive in [6].

Turning to `CCOP(=S)(OCC)OC(Cl)C(Cl)(Cl)Cl` (configuration not stated), the result in [7] was inactive. For the same compound, the AC50 in test [8] was 12.7 µM (active).

As to `C#CC(C)(C)NC(=O)c1cc(Cl)cc(Cl)c1`, the outcome in [9] was inactive.

As for `CC[C@H](C)[C@H]1O[C@]2(C=C[C@@H]1C)C[C@@H]1C[C@@H](C/C=C(\C)[C@@H](O[C@H]3C[C@H](OC)[C@@H](O[C@H]4C[C@H](OC)[C@@H](NC)[C@H](C)O4)[C@H](C)O3)[C@@H](C)/C=C/C=C3\CO[C@@H]4[C@H](O)C(C)=C[C@@H](C(=O)O1)[C@]34O)O2`, the AC50 in [3] was 9.67 µM (active); in test [10], 25 µM (active); in test [2], 1.25 µM (active); in test [6], 34 µM (active); in test [12] it was 0.0396 µM (active). Besides, the outcome in test [4], in [1] and in [11] was inactive.

For `CCCOc1nn(C(=O)NS(=O)(=O)c2ccccc2C(=O)OC)c(=O)n1C`, the call in test [7], in test [13] and in [14] was inactive.

Regarding `N#CSCSC#N`, the result in test [7], in [8], in test [3] and in test [2] was inactive. Also, in [4], the AC50 was 11.3 µM (active).

As for `CN(C)[C@@H]1C(=O)C(C(N)=O)=C(O)[C@@]2(O)C(=O)C3=C(O)c4c(O)cccc4[C@@](C)(O)[C@H]3[C@H](O)[C@@H]12`, the AC50 in test [7] is 12.1 µM (active); in test [8], 2.57 µM (active); in test [5], 41.4 µM (active); in [15] it was 29.7 µM (active) and 10.1 µM (active); in test [16], 11.4 µM (active); in [13], 11.1 µM (active). The AC50 in [18] was 17.8 µM (active); in test [1], 7.51 µM (active) and 13.4 µM (active) and 8.19 µM (active); in test [19], 3.49 µM (active); in [14] it was 6.44 µM (active) and 3.42 µM (active) and 969 nM (active); in test [11], 12.3 µM (active) and 18.2 µM (active); in test [12], 1.89 µM (active). The result in [15], in [17], in test [19] and in test [11] was inactive.
